Records with an inconclusive call do not appear. A number with no mark means an inactive call. Active and inactive are the calls of the source. Calls come from the whole dose curve.
Test: Primary qHTS for inhibitors of MERS-S pseudo-typed particle cell entry (AID 1479149); note: nearly all actives have a fitted effect of over 60% in size
Settings: MERS-S pseudotyped particle entry, luciferase; series mostly up to 57.1 µM; activity change, negative = inhibition: at the top concentration
For `CCNC1(c2cccs2)CCCCC1=O` (centres undefined), the outcome was “inactive”. In the case of `CN1[C@H]2CC[C@@H]1[C@@H](C(=O)O)[C@@H](OC(=O)c1ccccc1)C2`, the outcome is reported as “inactive [at 114 µM]”. In the case of `O=C(C[C@@H]1NCCC[C@H]1O)Cn1cnc2cc(Br)c(Cl)cc2c1=O`, the outcome is reported as “inactive”. In the case of `COc1cc2c(cc1OC)[C@@]13CCN4CC5=CCO[C@H]6CC(=O)N2[C@H]1[C@H]6[C@H]5C[C@H]43`, the outcome is reported as “inactive”. In the case of `c1ccc2sc(SNC3CCCCC3)nc2c1`, the outcome is reported as “inactive [at 114 µM]”. For `CC(=O)O[C@H]1CC[C@H]2[C@@H]3CCC4=CC(=O)CCC4=C3C=C[C@]12C`, the “activity change, negative = inhibition” value was -34.1%. In the case of `O=C/C=C/c1ccccc1`, the outcome is reported as “inactive”. With `O=C(OCCN1CCCCC1)C(O)(c1ccccc1)c1ccccc1` the outcome was “inactive”. For `Cn1sc(Cl)cc1=O`, the outcome was “inactive”. For `O=[N+]([O-])c1ccccc1`, the “activity change, negative = inhibition” value was -8.27%. With `O=c1[nH]cc(N(CCCl)CCCl)c(=O)[nH]1` the outcome was “inactive [at 114 µM]”. In the case of `CCCCCCCCCC(=O)O[C@H]1CC[C@H]2[C@@H]3CCC4=CC(=O)CC[C@]4(C)[C@H]3CC[C@]12C`, the outcome is reported as “inactive”. For `CC1CCC(C(C)C)C(OC(=O)c2ccccc2N)C1` (centres undefined), the outcome was “inactive”. With `C[C@@H](CO)NC(=O)[C@@H]1C=C2c3cccc4[nH]cc(c34)C[C@H]2N(C)C1` the “activity change, negative = inhibition” value was -16.1%. For `O=C(O)C(Cl)(Cl)Cl`, the outcome was “inactive”. For `CC[N+](C)(CC)CCOC(=O)C(O)(c1ccccc1)c1ccccc1`, the outcome was “inactive”. With `O=[N+]([O-])c1cc(I)c(O)c(I)c1` the “activity change, negative = inhibition” value was -9.46%.

Test: Primary qHTS for Vero E6 cytotoxicity: counterscreen for inhibitors of SARS-S pseudo-typed particle cell entry (AID 1479150)
Settings: cell viability; series mostly up to 57.1 µM; activity change, negative = cytotoxicity: at the top concentration
With `CCNC1(c2cccs2)CCCCC1=O` (centres undefined) the “outcome” value was “inactive”. In the case of `CN1[C@H]2CC[C@@H]1[C@@H](C(=O)O)[C@@H](OC(=O)c1ccccc1)C2`, the “outcome” value is reported as “inactive [at 114 µM]”. In the case of `O=C(C[C@@H]1NCCC[C@H]1O)Cn1cnc2cc(Br)c(Cl)cc2c1=O`, the “outcome” value is reported as “inactive”. In the case of `COc1cc2c(cc1OC)[C@@]13CCN4CC5=CCO[C@H]6CC(=O)N2[C@H]1[C@H]6[C@H]5C[C@H]43`, the “outcome” value is reported as “inactive”. In the case of `c1ccc2sc(SNC3CCCCC3)nc2c1`, the “activity change, negative = cytotoxicity” value is reported as -2.54% [at 114 µM]. With `CC(=O)O[C@H]1CC[C@H]2[C@@H]3CCC4=CC(=O)CCC4=C3C=C[C@]12C` the “activity change, negative = cytotoxicity” value was -6.59%. With `O=C/C=C/c1ccccc1` the “outcome” value was “inactive”. With `O=C(OCCN1CCCCC1)C(O)(c1ccccc1)c1ccccc1` the “activity change, negative = cytotoxicity” value was 1.02%. For `Cn1sc(Cl)cc1=O`, the “outcome” value was “inactive”. In the case of `O=[N+]([O-])c1ccccc1`, the “activity change, negative = cytotoxicity” value is reported as -4.55%. For `O=c1[nH]cc(N(CCCl)CCCl)c(=O)[nH]1`, the “outcome” value was “inactive [at 114 µM]”. With `CCCCCCCCCC(=O)O[C@H]1CC[C@H]2[C@@H]3CCC4=CC(=O)CC[C@]4(C)[C@H]3CC[C@]12C` the “activity change, negative = cytotoxicity” value was 4.15%. For `CC1CCC(C(C)C)C(OC(=O)c2ccccc2N)C1` (centres undefined), the “activity change, negative = cytotoxicity” value was -11.7%. With `C[C@@H](CO)NC(=O)[C@@H]1C=C2c3cccc4[nH]cc(c34)C[C@H]2N(C)C1` the “activity change, negative = cytotoxicity” value was 4.95%. For `O=C(O)C(Cl)(Cl)Cl`, the “outcome” value was “inactive”. In the case of `CC[N+](C)(CC)CCOC(=O)C(O)(c1ccccc1)c1ccccc1`, the “outcome” value is reported as “inactive”. For `O=[N+]([O-])c1cc(I)c(O)c(I)c1`, the “outcome” value was “inactive”.
% is set by controls: 0 for no effect and ±100 for the full control effect.
